Screens from PubChem.
Only some compounds are listed: those with a hit (about 10% of all), similar ones and a draw of the others.
G9a block – G9a (human) methyltransferase inhibition. G9a H3K9 monomethylation, AlphaScreen, 2 h. Potency, µM (titrated, usually from 102 µM), without a hit: at the highest dose activity, negative = inhibition, actives largely listed as inhibitors. 350,000 compounds, 8.8% hits. AID 504332; note: potency is the fitted concentration of half-maximal effect; % is set by controls: 0 for no effect and ±100 for the full control effect; nearly all actives have a fitted effect of over 75% in size
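AlphaScreen read-out: biotin-H3K9 peptide (500 nM) methylation by 20 nM enzyme with 20 uM SAM, 2 h at room temperature after 15 min compound preincubation; anti-monomethyl H3K9 antibody plus donor/acceptor beads, 10 min dark.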
Six1-Eya2 blk – blocks human Six1 binding to Eya2; AID 651725; Q15475+O00167; 360,000 compounds, 0.56% hits; AlphaScreen GST-Six1/His-Eya2 binding, biochemical; active compounds read low; activity change, % (concentration not given with the values); in the data active = activity change below about -65%; inconclusive = mostly about -30% to -63%; note: % is set by controls: 0 for no effect and ±100 for the full control effect
Target sequence (O00167 whole entry, looked up): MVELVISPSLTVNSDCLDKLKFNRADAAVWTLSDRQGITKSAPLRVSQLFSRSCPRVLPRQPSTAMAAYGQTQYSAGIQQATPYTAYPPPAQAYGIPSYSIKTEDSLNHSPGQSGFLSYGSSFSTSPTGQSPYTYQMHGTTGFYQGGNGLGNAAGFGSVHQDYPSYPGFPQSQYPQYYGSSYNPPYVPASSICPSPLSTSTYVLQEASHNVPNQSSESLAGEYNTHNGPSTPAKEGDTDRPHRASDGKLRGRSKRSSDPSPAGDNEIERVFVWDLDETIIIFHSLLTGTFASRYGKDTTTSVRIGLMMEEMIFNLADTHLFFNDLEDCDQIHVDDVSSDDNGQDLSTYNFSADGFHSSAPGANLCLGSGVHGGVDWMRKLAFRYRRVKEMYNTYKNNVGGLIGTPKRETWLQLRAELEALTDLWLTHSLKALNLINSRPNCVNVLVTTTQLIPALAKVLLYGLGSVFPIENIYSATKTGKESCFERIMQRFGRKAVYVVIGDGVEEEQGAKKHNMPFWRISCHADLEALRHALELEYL
Target sequence (Q15475 whole entry, looked up): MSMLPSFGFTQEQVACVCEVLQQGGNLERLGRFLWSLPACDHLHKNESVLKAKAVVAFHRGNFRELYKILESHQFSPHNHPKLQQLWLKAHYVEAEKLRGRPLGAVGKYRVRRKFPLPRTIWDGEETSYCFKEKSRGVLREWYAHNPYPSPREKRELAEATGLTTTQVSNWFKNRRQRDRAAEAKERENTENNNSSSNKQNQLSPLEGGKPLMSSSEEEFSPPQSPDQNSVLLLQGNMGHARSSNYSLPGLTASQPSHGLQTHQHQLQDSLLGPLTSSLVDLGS
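Homogeneous AlphaScreen proximity assay pairing GST-Six1 with His-tagged Eya2 (added as 5X mix: 250 nM and 500 nM) in 50 mM Tris pH 8.0, 300 mM NaCl, 1 mM TCEP. Glutathione donor and nickel acceptor beads; 1 h, 37 °C, dark.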
BAZ2B inh – blocks human BAZ2B; AlphaScreen BAZ2B-H3K14Ac peptide displacement; 360,000 compounds, 4.4% hits; Potency, µM (doses to about 114 µM), for inactives: at the top dose activity change, negative = inhibition, actives largely listed as inhibitors; note: potency is the fitted concentration of half-maximal effect; % is set by controls: 0 for no effect and ±100 for the full control effect; nearly all actives have a fitted effect of over 60% in size
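BAZ2B (50 nM) with biotin-H3(5-23)K14Ac peptide (50 nM) in PBS pH 7.4, 0.01% Tween-20, preformed 30 min, then compound 30 min at room temperature; top concentration 110uM. AlphaScreen streptavidin donor/nickel chelate acceptor beads (10 ug/mL final), 20 min dark, signal read.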
HP1b binding inh – blocks HP1-beta chromodomain binding to methylated histone tails. AlphaScreen HP1-beta / biotin-H3K9me3 peptide binding. Potency, µM (highest dose often 114 µM), inactives show at the top dose activity change, negative = inhibition, hits mostly inhibitors. 390,000 compounds, 0.56% hits. AID 540317; note: potency is the fitted concentration of half-maximal effect; nearly all actives have a fitted effect of over 70% in size
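HP1-beta protein (50 nM final) preincubated 30 min at room temperature with biotinylated H3(1-18)K9me3 peptide (50 nM) in PBS pH 7.4, 0.01% Tween-20, then compound added for 30 min. AlphaScreen streptavidin donor/nickel chelate acceptor beads (10 ug/mL final), 30 min dark, luminescence read.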
JMJD2A Tudor – blocks the human JMJD2A Tudor domain | O75164 | AlphaScreen JMJD2A-Tudor / H3K4me3 peptide binding | Potency, µM (top dose mostly 114 µM), for the others: top-dose activity change, negative = inhibition, usual class: inhibitors | 390,000 compounds, 4.4% hits; note: potency is the fitted concentration of half-maximal effect; % is set by controls: 0 for no effect and ±100 for the full control effect; nearly all actives have a fitted effect of over 50% in size
CtBP-E1A inh – blocks the CtBP interaction with E1A. 340,000 compounds, 0.49% hits. AlphaScreen GST-E1A/His-CtBP binding, 1536-well; active compounds read low. activity change, % (concentration not given with the values); in the data active = activity change below about -65%; inconclusive = mostly about -30% to -63%; note: % is set by controls: 0 for no effect and ±100 for the full control effect
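GST-E1A and His-tagged CtBP (125 nM each as 5X stock) were preincubated with pin-transferred compound for 2 h at 37 °C in the dark, then glutathione donor and nickel acceptor beads were added for 1 h before AlphaScreen reading.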
* marks the source's active call; other numbers are inactive results; ? = inconclusive; nt = no result shown; ! = not active in a repeat; [ ] = dose if it differs, or a comment. Unless noted, calls come from the whole dose curve; as a rule, active = well fitted inhibition curve with a large enough effect; inconclusive = small, poorly fitted or top-dose-only effect; inactive = no such curve, though single readings can be large or run the other way.

SMILES	G9a block	Six1-Eya2 blk	BAZ2B inh	HP1b binding inh	JMJD2A Tudor	CtBP-E1A inh
COC(=O)c1ccccc1NC(=O)c1cc(-c2ccco2)on1	40µM*	4	-14%	7%	-19%	-3
CCOc1ccccc1CNC(=O)CN1C(=O)CCc2cc(S(=O)(=O)N3CCCCC3)ccc21	33%[59 µM]	nt	-28%	36%	-2%	nt
COc1cccc(CN2CCN(C(=O)c3ccco3)CC2)c1OC	nt	3	nt	45µM*	5.6µM*	13
C=CCSC1=C(C#N)C(c2ccccc2Cl)CC(=O)N1 (centres undefined)	20µM*	2	5%	-14%	-19%	-11
Cn1ccc(=S)c2ccccc21	32µM*	-1	nt	-3%	8.9µM*	-6
CCOc1ccccc1CNc1ccc2cc(S(=O)(=O)N3CCC(C)CC3)ccc2n1	-32%[59 µM]	nt	0%	34%	-4%	nt
O=C(O)c1ccc(/C=C2\SC(=S)N(NC(=O)c3ccccc3)C2=O)cc1	?	-22	-20%	30%	-7%	nt
Cc1ccccc1-c1cn(-c2ccccc2)c(=S)[nH]1	1.4µM*	-5	?	-19%	?	-10
Cc1nccn1CCCNC(=O)C1CCC(=O)N(Cc2ccccc2F)C1 (centres undefined)	nt	-7	-2%	34%	-7%	-2
CCNc1nc(CN2CCOCC2)nc2sc3c(c12)CCC3	-3%[59 µM]	2	-38%	35%	-18%	7
Cc1n[nH]c(=O)c2c(NC(=O)CSc3nn(-c4ccccc4)c(=S)s3)oc(C)c12	?	14	-25%	19%	-19%	4
O=C(CCl)Nc1ccc(N2CCCCCC2)cc1	16µM*	-17	?	?	50µM*	-13
CC(=O)C1=C(C)NC(SCSc2ccccc2)=C(C#N)C1c1cccnc1 (centres undefined)	?	-7	2%	41%	-31%	-11
CC(OC(=O)C1CSC2(C)CCC(=O)N12)C(=O)Nc1ccc(F)cc1 (centres undefined)	-20%[59 µM]	-2	7%	57%	-12%	-3
CC1=NN(C(N)=S)C(C)(C)C1	nt	-1	-6%	43%	-10%	2
CC(=O)c1ccc(N=c2scc(C)n2C(C)C)cc1	45µM*	-2	?	-17%	?	5
CC(C)c1ccc(O)c(N)c1	1.4µM*	6	?	25%	-22%	-6
CCOC(=O)c1sc(-c2ccc(Br)cc2)cc1N	2%[12.7 µM]	18	26%[57.1 µM]	81%	25%	30
O=C(O)c1ccc(CSc2nnc(COc3ccccc3)o2)cc1	45µM*	-1	7%	3%	-12%	2
Cc1cc(C(=O)O)c(C)n1-c1ccccc1	-1%	0	10%	6%	-24%	7
Cc1ccc(Cl)cc1N1CCN(S(=O)(=O)c2ccc3oc(=O)c4ncn(C)c4c3c2)CC1	-1%[59 µM]	nt	3%	39%	7%	nt
COc1ccc(OC)c(C2C(C(C)=O)=C(O)C(=O)N2CCc2ccc(OC)c(OC)c2)c1 (centres undefined)	?	1	-5%	25%	-29%	3
Nc1ccc(-c2ncc(-c3ccccc3)o2)cc1	?	-12	28µM*	-15%	?	-12
CCOc1ccc(N(C(=O)c2ccc(C)cc2)S(=O)(=O)c2ccc3c(c2)n(C)c(=O)n3C)cc1	?	nt	?	26%	-33%	nt
NCCCNC(=O)c1ccc(/C=N/O)nc1	2.8µM*	-24	22µM*	1%	8.9µM*	-4
SMILES	G9a block	Six1-Eya2 blk	BAZ2B inh	HP1b binding inh	JMJD2A Tudor	CtBP-E1A inh
Oc1ccc(Nc2nc(NCC3CCCO3)c3ccccc3n2)cc1 (centres undefined)	50µM*	-20	?	-21%	?	?
CC1CCN(C(=O)COc2coc(CN3CCc4ccccc43)cc2=O)CC1	?	1	-1%	14%	-18%	-14
CC1CCN(S(=O)(=O)c2cc(F)ccc2CN2C(=O)c3cccnc3C2=O)CC1	-2%	-1	56µM*	56%	-2%	nt
S=c1[nH]nc(Nc2ccccc2Cl)s1	1.4µM*	2	45µM*	22µM*	6.3µM*	0
CCOc1ccccc1CNc1ccc(O)cc1	-137%[59 µM]	?	35µM*	?	56µM*	?
COc1ccc2[nH]c(C)c(C(=O)CN(C)C)c2c1	-3%[2.33 µM]	-1	9%	23%	-6%	9
Cc1ccc2[nH]c(C(=O)Nc3ccc(F)cc3)cc2c1	27%[0.501 µM]	2	-6%	32%	-8%	4
O=C(CC1=NC2(CCCC2)Cc2ccccc21)N1CCOCC1	?	-3	50µM*	-2%	?	2
CCOCCc1nn2c(=O)cc(COC(=O)c3ccccc3NC(=O)CC(C)C)nc2s1	12%[12.7 µM]	nt	-5%	27%	-3%	nt
Nc1nc(-c2ccccn2)nc(N)c1Cc1ccc(Cl)cc1Cl	-6%	-80*	7.9µM*	34%	89µM*	-91*
COc1ncnc2c1NC1=C(S2)C(=NCCC(=O)O)CC(C)(C)C1	18µM*	-18	?	48%	-32%	-3
CCOC(=O)/C(C#N)=C/c1c(N2CCN(c3ccccc3)CC2)nc2ccccn2c1=O	-17%[2.33 µM]	?	?	2%	?	-8
Cc1cccc(C)c1NC(=O)C(c1ccc(C#N)cc1)n1c(=O)c(-c2ccco2)nc2ccccc21 (centres undefined)	nt	-9	nt	nt	nt	0
CCN(Cc1ccccc1)Cc1cc(OC)cc(OC)c1	-13%[59 µM]	22	33%	63%	34%	11
O=C(NNc1c(Cl)cccc1Cl)c1c(F)cccc1Cl	-1%	5	13%	54%	-8%	7
O=C(CCNC(=O)c1ccc([N+](=O)[O-])cc1)NCC1COc2ccccc2O1 (centres undefined)	50µM*	8	7%	8%	-23%	-2
COC(=O)c1cc2oc(C)cc2n1CC(=O)N1CCCc2ccccc21	?	?	89µM*	-20%	?	-16
CCc1cc2ccccc2nc1SCC(=O)N1CCN(C(=O)c2ccco2)CC1	50µM*	-9	?	30%	-14%	-1
O=C(O)c1ccc(Cl)c(S(=O)(=O)Nc2ccccc2Cc2ccccc2)c1	79µM*	0	2%	15%	-11%	1
N#Cc1c(SCC(=O)Nc2nccs2)sc2c(O)cc(=O)[nH]c12	32µM*	?	16µM*	-5%	-35%	-70*
